Rows were chosen to be rich in hits. Some 3.9% of all compounds tested hit in one or more screens of this group.
Tau filament bind – binds recombinant human tau filaments. P10636. recombinant tau filaments, thioflavin S fluorescence, 15 h; filaments grown with octadecylsulfate alongside compound. Potency, µM (doses to about 57.1 µM), without a hit: top-dose activity change, negative = inhibition. actives 2% (n = 71,000);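 note: % is set by controls: 0 for no effect and ±100 for the full control effect; actives lower thioflavin S fluorescence by blocking filaments or displacing dye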
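Read-out: ThS fluorescence, 450 nm excitation/510 nm emission; lower signal marks blocked filament formation or displaced dye. Tau at 1 uM with 30 uM ODS, 10 uM ThS, 5 mM DTT, 100 mM NaCl, 10 mM HEPES pH 7.4; 15 h, 37 C.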
Casp1 inh – blocks human caspase-1 allosterically or competitively; Caspase-1 enzyme, Ac-WEHD-AFC fluorogenic rate; Potency, µM (highest dose often 57.5 µM), without a hit: at the top dose activity change, negative = inhibition, actives largely listed as inhibitors; actives 0.03% (n = 75,000); AID 900;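 note: plate controls were vehicle for no effect and no substrate for full effect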
Target sequence (P29466 120-297 limits assumed): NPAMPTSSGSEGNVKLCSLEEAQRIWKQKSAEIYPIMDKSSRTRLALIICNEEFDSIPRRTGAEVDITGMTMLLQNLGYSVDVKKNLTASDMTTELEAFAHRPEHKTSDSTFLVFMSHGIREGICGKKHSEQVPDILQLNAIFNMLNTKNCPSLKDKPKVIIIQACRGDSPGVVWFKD
Target sequence (P29466 317-404 limits assumed): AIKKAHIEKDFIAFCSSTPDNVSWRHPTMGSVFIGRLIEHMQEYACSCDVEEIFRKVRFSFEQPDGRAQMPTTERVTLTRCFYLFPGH
Caspase-7 inhib – allosteric or competitive inhibitors of human caspase-7; P55210; Potency, µM (highest dose often 57.5 µM), inactives show at the top dose activity change, negative = inhibition, hits mostly inhibitors; recombinant caspase-7, Ac-DEVD-AFC fluorescence rate; actives 0.02% (n = 75,000); active = well fitted inhibition curve with a large enough effect in the main read-out, with a control signal flat, not every such curve was filed as active; inconclusive = small, poorly fitted or top-dose-only effect, or a change in a side signal; note: % of control where 0% means no effect
Target sequence (P55210 24-198 limits assumed): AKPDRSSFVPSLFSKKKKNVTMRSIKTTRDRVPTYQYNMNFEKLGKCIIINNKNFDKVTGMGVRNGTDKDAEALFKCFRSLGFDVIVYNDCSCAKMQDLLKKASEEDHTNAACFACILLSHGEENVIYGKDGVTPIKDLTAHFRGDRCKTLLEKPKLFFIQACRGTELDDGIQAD
Target sequence (P55210 207-303 limits assumed): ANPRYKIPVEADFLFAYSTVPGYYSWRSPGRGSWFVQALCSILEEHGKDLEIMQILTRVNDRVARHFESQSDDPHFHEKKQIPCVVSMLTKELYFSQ
15-hLO inh – blocks human 15-lipoxygenase activity; purified 15hLO-1, xylenol orange hydroperoxide absorbance; Potency, µM (highest dose often 57.1 µM), without a hit: at the top dose activity change, negative = inhibition, hits mostly inhibitors; actives 1.4% (n = 74,000); AID 887; note: % is set by controls: 0 for no effect and ±100 for the full control effect; nearly all actives have a fitted effect of over 55% in size
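40 nM 15hLO-1 + cpd, 15 min RT; start w/ 50 uM AA (final), 6 min RT; stop/detect w/ 200 uM XO + 300 uM Fe(II) in 50 mM H2SO4, 30 min; A573/A405. Buffer 25 mM Hepes pH 7.5, 0.01% Triton X-100. No-enzyme wells as negative control.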
ERK AVP block – vasopressin-driven ERK pathway inhibition; AID 995; Potency, µM (highest dose often 57.5 µM), for inactives: at the highest dose activity, negative = inhibition, actives largely listed as inhibitors; actives 0.99% (n = 72,000); HEK293-V1b, vasopressin-stimulated pERK AlphaScreen; note: % is set by controls: 0 for no effect and ±100 for the full control effect; nearly all actives have a fitted effect of over 55% in size
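qHTS, compounds titrated on V1b-expressing HEK293 cells. Preincubation 30 min at 37C, vasopressin 25 nM for 5 min, lysis 10 min, bead incubation 5 hr at room temperature.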
* marks the source's active call; other numbers are inactive results; i = inactive; u = inconclusive; x = no result shown; [ ] = remark or other dose. Unless noted, calls come from the whole dose curve; as a rule, active = well fitted curve in the direction sought with a large enough effect; inconclusive = small, poorly fitted or top-dose-only effect, or another doubt; inactive = no such curve, though single readings can be large; an effect the other way counts as inactive or inconclusive. Potency is the fitted concentration of half-maximal effect.

SMILES | Tau filament bind | Casp1 inh | Caspase-7 inhib | 15-hLO inh | ERK AVP block
COc1ccc(CN2C(=O)c3cccnc3C2Nc2cc(Cl)ccc2OC)cc1 (configuration not stated) | -4.7% | 1.2% | -4.9% | 15.8µM* | -10.5%
IC(I)I | 11.1% | -1.2% | -0.6% | u | 11.3%
O=c1c(-c2cccs2)nc2cnc(N3CCNCC3)nc2n1Cc1cccs1 | i | x | u | -27.4% | -7.5%
CCOC(=O)c1sc(NC(=O)CSc2n[nH]c(-c3ccccc3)n2)c(C#N)c1C | u | -4.7% | -7.9% | 12.6µM* | u
C=C(C)COc1ccc(-c2[nH]ncc2Oc2cccc(OC)c2)c(O)c1 | 44.2% | -4.7% | -6.7% | -25.6% | 3.7%
Nc1nc2c(cnn2CCc2ccccc2)c2nc(-c3ccco3)nn12 | x | 0.0% | -4.3% | 20µM* | -15.0%
COC(=O)CSc1nc2c(c(-c3ccc(C)o3)c1C#N)CCCC2 | 12.1% | -4.7% | -1.5% | -20.5% | 11.6%
COc1ccc2c(c1)OCC(Cc1ccc(OC)c(OC(C)=O)c1)C2=O (configuration not stated) | x | 0.9% | -1.8% | -5.4% | 11.7%
CCc1nc(C)c(C#N)c2cc(OC)c(OC)cc12 | 2.7% | -0.4% | 1.3% | 6.6% | 25.1µM*
Cc1cc(-c2csc(NC(=O)c3cc4ccccc4o3)n2)c(C)n1C | 10µM* | -1.9% | -16.4% | u | 5.3%
CCCn1c(-c2ccc(F)cc2)nc2c(N3CCCN(Cc4ccccc4)CC3)nc(C)nc21 | 26.1% | -2.2% | -1.0% | 7.1% | -24.6%
CCOC(=O)c1ccc(NC(=O)Nc2ccc3c(c2)OCCO3)cc1 | 7.2% | -3.8% | -1.6% | -9.6% | 25.1µM*
Cc1ccc(C2C(C#N)=C(N)Oc3n[nH]c(-c4cccs4)c32)s1 (configuration not stated) | -12.8% | -0.8% | -3.7% | 25.1µM* | -19.3%
O=C1c2ccccc2C(Nc2cccnc2)N1Cc1ccc2c(c1)OCO2 (configuration not stated) | -2.3% | 0.1% | 1.3% | 11.4% | u
COc1cccc(Nc2ncc3nc(-c4ccc(Cl)cc4)c(=O)n(C4CC4)c3n2)c1 | 25.0% | x | u | -4.5% | -17.7%
O=C1c2ccccc2C(Nc2ccc3c(c2)OCO3)N1Cc1ccc2c(c1)OCO2 (configuration not stated) | 10µM* | 0.5% | -3.4% | -29.6% | 2.3%
COc1ccccc1CN1CCC2(CC1)CCN(C(=O)c1csnn1)CC2 | 5.1% | 0.7% | -0.8% | 4.4% | -3.0%
Cc1cc(C)n2nc(C(=O)Nc3ccccc3N3CCOCC3)nc2n1 | 9.0% | -1.4% | -2.3% | 12.8% | 8.4%
Oc1ccc2ccccc2c1Cc1c(O)ccc2ccccc12 | -2.8%[11.4 µM] | -10.1%[11.5 µM] | 0.1%[11.5 µM] | -16.6%[11.4 µM] | -13.7%[11.5 µM]
CO[C@@H](NC(N)=O)C(=O)O | 13.2%[11.4 µM] | 5.1%[11.5 µM] | 1.3%[11.5 µM] | 3.8%[11.4 µM] | -21.4%[11.5 µM]
Nc1nc(N)nc(CC(=O)O)n1 | -3.8%[11.4 µM] | -2.8%[11.5 µM] | -1.0%[11.5 µM] | -0.3%[11.4 µM] | -14.4%[11.5 µM]
Cc1nc(N2CCN(c3ccccc3)CC2)c2c3c(sc2n1)CCC3 | 33.9% | -0.2% | -1.1% | u | 0.3%
CCc1ccc(NC(=O)c2ccc3c(c2)C(=O)N(Cc2ccco2)C3=O)cc1 | 25.1µM* | -2.9% | -8.1% | -14.2% | u
Cc1ccc(OCC(=O)Nc2ccc(N3CCCC3)cc2)cc1C | 1.58µM* | -2.3% | -1.5% | 5.01µM* | u
Cn1c(=O)c2c(nc(N/N=C\c3ccccc3C(=O)O)n2C)n(C)c1=O | 0.6%[11.4 µM] | 2.0%[11.5 µM] | -1.7%[11.5 µM] | 13.8%[11.4 µM] | -4.6%[11.5 µM]
SMILES | Tau filament bind | Casp1 inh | Caspase-7 inhib | 15-hLO inh | ERK AVP block
CCNc1ncc2ncc(=O)n(C)c2n1 | -2.3% | x | u | -5.4% | -11.6%
CCCn1c(C)nc2c(NCCCN(CCO)CCO)nc(C)nc21 | 2.3% | -1.0% | 1.6% | -13.5% | -12.5%
NC(Cc1c[nH]c2ccccc12)C(=O)O (configuration not stated) | x | -1.5% | -2.0% | 7.94µM* | -16.6%
Cc1ccc(C)c2nc(N3CCCC3)c(C#N)cc12 | 18.0% | x | u | 12.6µM* | -1.9%
C1=CC2c3ccccc3NC(c3ccncc3)C2C1 (configuration not stated) | 7.94µM* | u | -14.8% | u | u
COCCCn1c(=N)c(C(=O)NCC2CCCO2)cc2c(=O)n3ccccc3nc21 (configuration not stated) | 44.3% | x | u | 25.1µM* | -2.2%
C=C(C)COc1ccc(-c2ncncc2Oc2ccc(OC)cc2)c(O)c1 | 20µM* | -0.1% | -8.2% | -2.9% | 5.7%
Cc1cc(Nc2cccc(F)c2)nc(-c2ccccc2O)n1 | 255.2% | -18.8% | -13.7% | 10µM* | 7.94µM*
COc1ccc(-c2nnc3n2N=C(c2ccccc2)CS3)cc1OC | -2.3% | 0.8% | 1.9% | 7.7% | 2.5%
COc1ccc(CCNC(=O)CC2Nc3ccccc3NC2=O)cc1OC (configuration not stated) | -9.2% | -4.0% | 0.2% | 7.3% | -2.2%
COc1ccc(OCc2nnc3n2N=C(c2ccc(C)cc2)CS3)cc1 | 16.5% | -0.6% | -3.8% | -2.9% | -24.1%
CC(=O)N(CC(O)CN(C(C)=O)c1c(I)c(C(=O)NC[C@@H](O)CO)c(I)c(C(=O)NC[C@@H](O)CO)c1I)c1c(I)c(C(=O)NC[C@@H](O)CO)c(I)c(C(=O)NC[C@@H](O)CO)c1I | 4.9%[25.6 µM] | 0.3%[25.7 µM] | 0.4%[25.7 µM] | 7.3%[25.6 µM] | -4.8%[25.7 µM]
Oc1ccc(Cc2cc(Cl)cc(Cl)c2O)cc1Cl | 10.7%[11.4 µM] | -1.8%[11.5 µM] | -3.3%[11.5 µM] | -24.3%[11.4 µM] | 12.1%[11.5 µM]
C/C=C/c1ccc(OCCCCN2C(=O)NC(C)(C)C2=O)c(OC)c1 | -8.7% | -0.2% | 0.5% | -26.1% | 20µM*
Cc1cccc(N2CCN(C(=O)CSCc3c(C)noc3C)CC2)c1C | 1.6% | 1.3% | 7.0% | -29.0% | 25.1µM*
Cc1ccc(NC(=O)CSC2=C(C#N)C(c3ccc4c(c3)OCO4)C3=C(CCCC3=O)N2)c(C)c1 (configuration not stated) | 24.8% | -8.3% | -7.1% | 3.16µM* | -20.6%
O=C(CCN1CCOCC1)Nc1ccc(F)cc1F | -21.7%[11.4 µM] | -0.6%[11.5 µM] | 1.2%[11.5 µM] | -1.6%[11.4 µM] | 0.5%[11.5 µM]
Cc1ccc(OCCCC(=O)Nc2ccc(N3CCOCC3)cc2)c(C)c1 | u | 1.9% | -0.3% | -3.2% | -17.6%
CN1CCN(C(=O)c2ccc(-n3c(=O)c(=O)[nH]c4ccccc43)cc2)CC1 | x | -2.3% | 0.2% | -5.6% | x
Nc1nc(NCCc2ccc(O)cc2)nc2nc(-c3ccco3)nn12 | 31.6µM* | -3.5% | 1.9% | -9.8%[25.6 µM] | u
N[C@H](Cc1c[nH]c2ccccc12)C(=O)O | x | 0.2% | -1.6% | -6.1% | x
c1ccc2c(c1)oc1c(Nc3ccc(CN4CCOCC4)cc3)ncnc12 | -14.1% | -3.3% | -0.7% | -15.9% | 20µM*
Cc1cc2ccccc2c[n+]1CC(O)C[n+]1cc2ccccc2cc1C | u | -1.5%[11.5 µM] | 0.6%[11.5 µM] | 27.1%[11.4 µM] | -12.4%[11.5 µM]
CCN(CC)CCN1C(=O)c2oc3ccccc3c(=O)c2C1c1cccc(Br)c1 (configuration not stated) | 25.1µM* | -5.6% | -2.3% | 2.8% | -7.9%
CCCc1ccc(Oc2cn[nH]c2-c2ccc(O)cc2O)cc1 | 0.794µM* | -9.5% | -11.8% | 3.16µM* | u
COc1ccc2[nH]cc(CCNc3cc(-c4ccccc4OC)ncn3)c2c1 | -15.2% | -1.1% | -3.1% | -22.5% | -16.7%

Compound activity (PubChem)
